In PubChem BioAssay one finds composite z-score and z-score data, which are given here for four compounds.

In assay [1] the test system is Wnt5a (protein binding on small-molecule microarray). Nature of the assay: small molecules binding Wnt5a protein – biophysical, small-molecule microarray, 635/667 nm fluorescence, primary screen (AID 1142).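 Note: fluorescence read at 667 nm with signal to noise per printed feature.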 The note with it: 635 nm fluorescence, higher = more signal.
Assay [2] can be described thus: ATP-based viability of Huh7 replicon cells – cell-based, CellTiter-Glo luminescence, basal, 48 h, cytotoxicity control for HCV replication inhibitor project, primary screen (AID 1143).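 Note: Huh7 hepatoma cells carrying a hepatitis C replication reporter with no stimulus; test concentration not given here.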 The note with it: higher = more signal, called active from +8 up or from −8 down. (Replicon systems follow genome replication, usually without infectious particles.)
A short description of assay [3]: Pseudomonas biofilm growth suppression – PAO1 strain, BacTiter-Glo luminescence, LB-PBS, primary screen (AID 1144). As to conditions: P. aeruginosa PAO1 biofilm, 12 h, higher = more signal.
The nature of assay [4]: basal CRE-LacZ reporter activity in PC12 – cell-based, unstimulated, primary screen (AID 1145). As to conditions: no forskolin, luminescence, 4.5 h, higher = more signal, called active from +8 up or from −8 down.
A short description of assay [5]: forskolin-driven CRE-LacZ activity in PC12 – cell-based, CRE-LacZ reporter, forskolin-stimulated, primary screen (AID 1146).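 Note: PC12 cells with 6xCRE LacZ reporter stimulated by forskolin 10 µM; beta-galactosidase reporter signal reflecting CREB driven transcription.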 As to conditions: luminescence, 4.5 h, higher = more signal, called active from +8 up or from −8 down.
For assay [6], the target named is Streptavidin (Streptomyces avidinii) (UniProt P22629). Nature of the assay: compounds binding control protein streptavidin – biophysical, small-molecule microarray, 635/667 nm fluorescence, artefact control for SMM compound annotation, primary screen (AID 1147).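 Note: signal reflects streptavidin binding to arrayed compounds as a control protein.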 As to conditions: higher = more signal.
A short description of assay [7]: probe aInhba binding on compound microarray – biochemical, small-molecule microarray, 635/667 nm fluorescence, primary screen (AID 1148).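 Note: score merges 667nm spot fluorescence with signal-to-noise for antibody binding to printed compounds.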 As to conditions: higher = more signal.
The target of assay [8] is Torsin-1A (Homo sapiens) (UniProt O14656). Nature of the assay: TOR1A wild-type binding on microarray – cell lysate, small-molecule microarray, lysate, 635/667 nm, primary screen (AID 1149). As to conditions: COS7 hTOR1A-WT lysate, 635 nm fluorescence, higher = more signal.
Assay [9] shares this target. Nature of the assay: torsin A mutant lysate binding on microarrays – cell lysate, small-molecule microarray, COS7 lysate, 635/667 nm fluorescence, primary screen (AID 1150).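 Note: score pools 667 nm emission and signal to noise measuring lysate protein binding.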 The note with it: COS7 hTOR1A mutant lysate, 635 nm fluorescence, higher = more signal.
The subject of assay [10] is Sonic hedgehog protein (Shh). The experiment in a line: Sonic hedgehog microarray binding compounds – biochemical, small-molecule microarray, 635/667 nm fluorescence, primary screen (AID 1151).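 Note: Shh protein binding to compounds spotted on small-molecule microarray slides; score combines spot fluorescence intensity with signal-to-noise across triplicate slides.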 As to conditions: 635 nm fluorescence, higher = more signal.
Assay [11] in a line: optical density shifts of acrAB sulA E. coli – strain DRC41, OD650, 48 h, E. coli filamentation inducer project, primary screen (AID 1152).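 Note: E. coli MC1000 strain DRC41 lacking acrAB efflux pump and sulA.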 As to conditions: higher = more signal, called active from +8 up or from −8 down.
Assay [12] is described as follows: probe aLefty1 binding on compound microarray – biochemical, small-molecule microarray, 635/667 nm fluorescence, primary screen (AID 1153).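 Note: score merges spot fluorescence with signal-to-noise ratio from the scanned slide images.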 As to conditions: higher = more signal.
Assay [13] can be described thus: plasmodial surface anion channel blockers, osmotic lysis – cell-based, P. falciparum Indochina, OD700, 1 h, primary screen (AID 1154). The note with it: P. falciparum Indochina infected RBC osmotic lysis, higher = more signal, called active from +8 up or from −8 down.
The nature of assay [14]: plasmodial surface anion channel blockers, osmotic lysis – cell-based, P. falciparum Indochina, OD700, 2 h, primary screen (AID 1155).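 Note: lysis reports solute entry through the parasite surface anion channel PSAC.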 As to conditions: P. falciparum Indochina infected erythrocytes, higher = more signal, called active from +8 up or from −8 down.
The nature of assay [15]: changes in parasitized red cell lysis, either direction – P. falciparum Indochina, OD700, 3 h, PSAC antagonist project, primary screen (AID 1156). As to conditions: P. falciparum-infected erythrocytes, osmotic lysis, higher = more signal, called active from +8 up or from −8 down.
Assay [16] in a line: plasmodial surface anion channel blockers, osmotic lysis – cell-based, P. falciparum Indochina, OD700, 18 h, primary screen (AID 1157). As to conditions: P. falciparum Indochina infected erythrocytes, osmotic lysis OD700, 18 h; higher = more signal, called active from +8 up or from −8 down.
Assay [17] in a line: S6 kinase pathway phospho-S6 level changes – cell-based, A549, cytoblot, luminescence, serum-stimulated, primary screen (AID 1158).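 Note: serum-stimulated A549 lung adenocarcinoma cells; signal is phosphorylated S6 detected by cytoblot immunostaining with HRP secondary.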 As to conditions: 5 h, higher = more signal.
Assay [18] deals with NADPH oxidase 2 (Homo sapiens) (UniProt P04839). Nature of the assay: compounds shifting NOX2 Amplex Red fluorescence – cell-based, HEK293-NOX2, PMA-stimulated, NOX inhibitor project, primary screen (AID 1159). Note: test concentration not given here. As to conditions: 45 min, higher = more signal, called active from +8 up or from −8 down.
Assay [19] concerns the target NADPH oxidase 4 (Homo sapiens) (UniProt Q9NPH5). Nature of the assay: compounds shifting NOX4 Amplex Red fluorescence – cell-based, HEK293-NOX4, tetracycline-induced, NOX inhibitor project, primary screen (AID 1160). As to conditions: HEK293-NOX4, Amplex Red H2O2 fluorescence, 45 min; higher = more signal, called active from +8 up or from −8 down.
Assay [20] deals with NADPH oxidase 5 (Homo sapiens) (UniProt Q96PH1). The experiment in a line: compounds shifting NOX5 Amplex Red fluorescence – cell-based, HEK293-NOX5, NOX inhibitor project, primary screen (AID 1161). As to conditions: HEK293-NOX5, ionomycin, 45 min, higher = more signal.

Molecules are shown by their SMILES. Activity calls are given as the source filed them. Unless noted, the rule behind the calls is not given here.

NADPH oxidase 2 (Homo sapiens), sequence (P04839 whole entry, looked up): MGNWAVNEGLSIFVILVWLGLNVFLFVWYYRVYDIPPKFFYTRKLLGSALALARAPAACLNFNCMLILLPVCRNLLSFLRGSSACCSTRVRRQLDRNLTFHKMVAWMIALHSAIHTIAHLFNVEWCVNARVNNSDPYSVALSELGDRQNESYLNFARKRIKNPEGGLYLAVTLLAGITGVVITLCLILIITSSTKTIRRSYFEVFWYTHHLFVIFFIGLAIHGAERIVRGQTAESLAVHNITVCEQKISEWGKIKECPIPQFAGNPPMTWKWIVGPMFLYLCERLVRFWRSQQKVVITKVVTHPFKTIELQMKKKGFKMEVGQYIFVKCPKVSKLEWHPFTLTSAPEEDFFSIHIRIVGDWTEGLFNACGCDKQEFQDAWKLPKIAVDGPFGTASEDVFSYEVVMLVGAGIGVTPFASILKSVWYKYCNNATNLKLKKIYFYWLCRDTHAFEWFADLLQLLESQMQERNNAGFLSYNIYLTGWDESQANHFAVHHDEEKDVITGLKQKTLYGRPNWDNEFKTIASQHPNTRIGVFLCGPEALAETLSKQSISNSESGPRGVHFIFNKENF
NADPH oxidase 4 (Homo sapiens), sequence (Q9NPH5 whole entry, looked up): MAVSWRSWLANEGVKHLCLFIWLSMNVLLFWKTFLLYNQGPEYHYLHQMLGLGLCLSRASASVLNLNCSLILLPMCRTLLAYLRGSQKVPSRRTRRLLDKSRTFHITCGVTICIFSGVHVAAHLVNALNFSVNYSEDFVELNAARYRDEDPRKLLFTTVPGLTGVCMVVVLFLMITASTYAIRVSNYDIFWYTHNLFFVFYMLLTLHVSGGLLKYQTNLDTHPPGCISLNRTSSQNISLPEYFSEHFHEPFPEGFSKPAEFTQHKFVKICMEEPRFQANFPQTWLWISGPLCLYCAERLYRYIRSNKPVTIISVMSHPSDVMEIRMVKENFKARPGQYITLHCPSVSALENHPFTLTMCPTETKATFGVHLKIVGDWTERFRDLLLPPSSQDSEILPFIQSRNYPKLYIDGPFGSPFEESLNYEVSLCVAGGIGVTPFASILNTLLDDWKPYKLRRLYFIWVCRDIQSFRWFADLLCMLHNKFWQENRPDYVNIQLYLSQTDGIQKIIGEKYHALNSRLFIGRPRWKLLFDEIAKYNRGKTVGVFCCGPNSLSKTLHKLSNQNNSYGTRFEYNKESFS
Streptavidin (Streptomyces avidinii), sequence (P22629 whole entry, looked up): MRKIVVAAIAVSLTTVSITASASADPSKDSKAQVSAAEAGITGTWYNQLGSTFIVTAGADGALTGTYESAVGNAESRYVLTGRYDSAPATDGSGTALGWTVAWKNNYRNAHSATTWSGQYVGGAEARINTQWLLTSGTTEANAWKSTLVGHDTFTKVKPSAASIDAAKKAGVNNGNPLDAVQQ
NADPH oxidase 5 (Homo sapiens), sequence (Q96PH1 whole entry, looked up): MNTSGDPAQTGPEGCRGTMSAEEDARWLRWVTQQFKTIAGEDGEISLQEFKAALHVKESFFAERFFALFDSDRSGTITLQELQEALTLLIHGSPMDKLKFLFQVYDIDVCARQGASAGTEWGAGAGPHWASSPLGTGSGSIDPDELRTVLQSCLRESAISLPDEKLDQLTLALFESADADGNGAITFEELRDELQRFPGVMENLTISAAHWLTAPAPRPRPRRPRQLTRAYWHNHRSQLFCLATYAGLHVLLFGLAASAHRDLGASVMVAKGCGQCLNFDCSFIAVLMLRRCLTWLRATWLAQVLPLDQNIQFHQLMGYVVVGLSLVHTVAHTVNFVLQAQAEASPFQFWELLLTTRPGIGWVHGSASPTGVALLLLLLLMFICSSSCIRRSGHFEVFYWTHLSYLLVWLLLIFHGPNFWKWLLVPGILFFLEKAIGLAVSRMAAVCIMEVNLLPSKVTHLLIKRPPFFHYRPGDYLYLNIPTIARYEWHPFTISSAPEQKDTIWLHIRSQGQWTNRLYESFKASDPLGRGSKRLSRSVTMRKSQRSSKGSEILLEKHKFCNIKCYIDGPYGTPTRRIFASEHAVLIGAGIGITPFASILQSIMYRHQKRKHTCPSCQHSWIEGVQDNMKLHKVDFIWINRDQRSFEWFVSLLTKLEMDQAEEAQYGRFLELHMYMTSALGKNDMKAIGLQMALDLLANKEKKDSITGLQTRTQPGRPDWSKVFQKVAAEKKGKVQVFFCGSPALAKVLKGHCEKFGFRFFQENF
Torsin-1A (Homo sapiens), sequence (O14656 whole entry, looked up): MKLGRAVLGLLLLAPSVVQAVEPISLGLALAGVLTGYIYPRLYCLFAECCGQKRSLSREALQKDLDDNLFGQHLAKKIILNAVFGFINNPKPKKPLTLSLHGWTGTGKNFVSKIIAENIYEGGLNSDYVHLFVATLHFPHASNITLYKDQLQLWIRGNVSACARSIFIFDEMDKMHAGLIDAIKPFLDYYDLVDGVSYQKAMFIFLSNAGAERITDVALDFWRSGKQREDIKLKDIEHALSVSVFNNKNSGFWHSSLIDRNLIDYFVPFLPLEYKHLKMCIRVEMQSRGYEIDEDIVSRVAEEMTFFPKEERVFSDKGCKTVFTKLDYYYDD

For the compound `CC(C)C(=C=CC[C@@H](O)c1cccc(OCCO)c1)CCO`, the composite z-score was 0.263 in assay [1]; -0.236 in assay [6]; 0.442 in assay [7]; 0.462 in the assay with Torsin-1A (Homo sapiens) [8]; 0.0336 with Torsin-1A (Homo sapiens) [9]; 0.567 in assay [10]. For the same compound, the composite z-score in assay [12] worked out at 0.0919. The z-score was -0.219 (inactive) in assay [2]; -0.468 (inactive) in [3]; 1.37 (inactive) in assay [4]; -0.755 (inactive) in [5]; 0.838 (inactive) in assay [11]; 2.96 (inactive) in [13]. Further, the z-score was 0.108 (inactive) in assay [14]; 0.607 (inactive) in assay [15]; 0.233 (inactive) in assay [16]; 0.617 in assay [17]; -0.841 (inactive) in assay [18]; -0.471 (inactive) in [19]. In assay [20], the z-score is -1.26.
Consider `CC(=O)NCCCC[C@@H]1NC(=O)[C@@H]2C[C@H](C(=O)NCCCCCC[N+](C)(C)C)[C@H](c3ccc(O)cc3)N2C1=O`, for which the composite z-score in [1] is 0.0463; in assay [6], -0.314; in assay [7] it was -0.105; with Torsin-1A (Homo sapiens) [8] it was 0.0055; with Torsin-1A (Homo sapiens) [9], 0.885; in [10], 1.75. Further, the composite z-score in [12] worked out at 0.102. In addition, the z-score in [2] is 0.159 (inactive); in assay [3], 0.795 (inactive); in [4], -0.675 (inactive); in assay [5], -0.293 (inactive); in assay [11], -0.303 (inactive); in [13], 1.5 (inactive). Further, the z-score in [14] is 0.0681 (inactive); in [15], -3.5 (inactive); in assay [16], 0.0574 (inactive); in [17], -0.879; in assay [18], 0.881 (inactive); in assay [19], 0.983 (inactive). The z-score in [20] was 0.139.
In the case of `COCCOC(=O)N1C(=O)[C@@]2(c3cc(C#CC4(O)CCCCCC4)ccc31)[C@H](c1ccc(OCCO)cc1)N1[C@H](c3ccccc3)[C@H](c3ccccc3)OC(=O)[C@H]1[C@@H]2C(=O)N1CCCCCCC1`, the composite z-score was 0.539 in [1]; 1.68 in [6]; 1.63 in assay [7]; 1.12 in the assay with Torsin-1A (Homo sapiens) [8]; 1.12 with Torsin-1A (Homo sapiens) [9]; 2 in assay [10]. Further, the composite z-score in [12] worked out at 2.52. The z-score in [2] is -4.81 (inactive); in [3], -0.227 (inactive); in assay [4], 0.212 (inactive); in [5] it was -0.325 (inactive); in [11], 0.148 (inactive); in [13] it was 2.18 (inactive). For the same compound, the z-score was 2.02 (inactive) in [14]; 0.736 (inactive) in assay [15]; 1.02 (inactive) in [16]; 0.49 in assay [17]; 0.707 (inactive) in assay [18]; -1.45 (inactive) in [19]. Moreover, the z-score in assay [20] came out at 0.0377.
`C=CCC(OC(C)=O)[C@@H]1[C@@H](N(Cc2ccc(-c3ccccc3)cc2)C(=O)c2ccc(C)cc2)c2cc(OCCCO)ccc2N1C(=O)c1ccc2ccccc2c1` (stereo not given in full): the composite z-score in assay [1] is 0.0548; in assay [6], 0.122; in [7], 0.108; with Torsin-1A (Homo sapiens) [8], 0.222; with Torsin-1A (Homo sapiens) [9] it was -0.0531; in assay [10] it was 0.587. In addition, the composite z-score in assay [12] was 0.0367. The z-score is -0.715 (inactive) in assay [2]; 0.137 (inactive) in assay [3]; 1.97 (inactive) in assay [4]; 0.179 (inactive) in assay [5]; 2.09 (inactive) in assay [11]; 0.0032 (inactive) in [13]. For the same compound, the z-score in assay [14] is -0.792 (inactive); in [15], -1.31 (inactive); in assay [16], -1.33 (inactive); in assay [17], 1.18; in [18], -0.167 (inactive); in [19], 0.972 (inactive). Besides, the z-score in assay [20] worked out at 1.94.
